RORgamma inh – qHTS for inhibitors of ROR gamma transcriptional activity | Nuclear receptor ROR-gamma (Mus musculus), P51450 | Drosophila S2 Gal4-RORgamma UAS-luciferase reporter, 20 h | Potency, µM (top dose mostly 53.6 µM), for the others: at the highest dose activity change, negative = inhibition, hits mostly inhibitors | 310,000 tested, 5.4% active; further: nearly all actives have a fitted effect of over 60% in size
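Using a luciferase readout, inhibitors were identified by reduced reporter activity in Drosophila cells coexpressing a copper-inducible Gal4–ROR gamma fusion and UAS-driven Photinus luciferase, incubated 20 hr after 700 uM copper sulfate.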
12-LOX inh – Primary qHTS assay for inhibitors of human arachidonate 12S-lipoxygenase (ALOX12): Round 2 | Polyunsaturated fatty acid lipoxygenase ALOX12 (Homo sapiens), P18054 | 580,000 tested, 1.1% active | purified 12hLO, xylenol orange hydroperoxide absorbance | AID 1671190, 2021 | Potency, µM (titrated, usually from 108 µM), inactives show at the highest dose activity change, negative = inhibition, most hits filed as inhibitors
Target sequence (P18054 whole entry, looked up): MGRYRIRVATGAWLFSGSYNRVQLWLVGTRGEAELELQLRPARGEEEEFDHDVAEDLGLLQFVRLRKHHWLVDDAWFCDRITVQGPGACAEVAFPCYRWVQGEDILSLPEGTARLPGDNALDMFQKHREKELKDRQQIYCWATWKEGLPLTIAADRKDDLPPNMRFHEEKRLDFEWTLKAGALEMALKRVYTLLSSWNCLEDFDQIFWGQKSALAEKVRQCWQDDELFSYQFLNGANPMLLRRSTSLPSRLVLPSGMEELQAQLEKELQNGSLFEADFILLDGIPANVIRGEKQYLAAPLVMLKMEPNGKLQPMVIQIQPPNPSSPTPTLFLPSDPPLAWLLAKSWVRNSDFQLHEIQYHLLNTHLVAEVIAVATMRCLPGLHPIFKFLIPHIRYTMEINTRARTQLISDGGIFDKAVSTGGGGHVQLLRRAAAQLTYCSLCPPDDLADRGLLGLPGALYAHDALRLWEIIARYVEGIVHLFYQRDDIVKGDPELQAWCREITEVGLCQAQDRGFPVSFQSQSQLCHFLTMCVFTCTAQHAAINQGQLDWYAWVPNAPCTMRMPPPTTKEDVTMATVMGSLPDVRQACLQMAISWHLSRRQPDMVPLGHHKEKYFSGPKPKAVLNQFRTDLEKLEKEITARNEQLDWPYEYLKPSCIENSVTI
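Purified human 12hLO (150 nM final) in 25 mM Hepes, 0.01% Triton X-100, pH 7.0 was preincubated 15 min at room temperature with compound. Then 40 uM arachidonic acid was added, 30 min. Hydroperoxide was read by Fe-XO absorbance ratio 573/405 nm.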
ELG1 repair inh – qHTS screen for small molecules that inhibit ELG1-dependent DNA repair in human embryonic kidney (HEK293T) cells expressing luciferase-tagged ELG1. HEK293T ELG1-luciferase reporter, luminescence, 16 h; DNA damage induced by 5-fluorouridine. Potency, µM (series often up to 46.1 µM), for inactives: top-dose activity change, negative = inhibition, usual class: inhibitors. 330,000 tested, 2.3% active. AID 504467, 2011; further: nearly all actives have a fitted effect of over 55% in size
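5-Fluorouridine DNA damage + compound/DMSO, 2,000 cells/well, 16 h, 37 °C/5% CO2. ONE-Glo, 30 min RT, luminescence. Readout = decrease in reporter signal.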
VP16 counter – VP16 counterscreen qHTS for inhibitors of ROR gamma transcriptional activity; 310,000 tested, 3.5% active; Drosophila S2 Gal4-VP16 UAS-luciferase, luminescence, 20 h; Potency, µM (top dose mostly 53.6 µM), without a hit: top-dose activity, negative = inhibition, most hits filed as inhibitors;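 further: Gal4-VP16 expression switched on by copper sulfate through the metallothionein promoter; nearly all actives have a fitted effect of over 50% in size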
TDP1 cell CPT – qHTS for Inhibitors of human tyrosyl-DNA phosphodiesterase 1 (TDP1): qHTS in cells in presence of CPT; 420,000 tested, 12% active; Potency, µM (top dose mostly 46.2 µM), for inactives: at the top dose activity change, negative = growth inhibition, usual class: inhibitors; AID 686979, 2013; chicken DT40 Tdp1-/-;hTDP1 cells + 20 nM CPT, ATP luminescence, 48 h; further: nearly all actives have a fitted effect of over 55% in size
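Chicken DT40 Tdp1-/- cells complemented with human TDP1, 400 cells/well, exposed to compounds plus 20 nM camptothecin for at least 48 h at 37 C; viability read as ATP content by CellTiter-Glo luminescence.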
TDP1 cell noCPT – qHTS for Inhibitors of human tyrosyl-DNA phosphodiesterase 1 (TDP1): qHTS in cells in absence of CPT; DT40 Tdp1-/- hTDP1 cells, no CPT, ATP luminescence, 48 h; Potency, µM (titrated, usually from 46.2 µM), for inactives: at the top dose activity change, negative = growth inhibition, most hits filed as inhibitors; 420,000 tested, 15% active; further: nearly all actives have a fitted effect of over 55% in size
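Luminescent ATP content (CellTiter-Glo) served as the growth readout. Knockout chicken DT40 cells expressing human TDP1 were exposed to compounds without camptothecin for a minimum 48 hr at 37 °C.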
* = called active by the depositor; u = inconclusive; x = no result shown; [ ] = remark or other dose. Most compounds without a hit are left out; they make up all but 15% or so of the library. The call rests on the fitted dose curve; in most records, active means well fitted curve in the direction sought with a large enough effect; inconclusive means small, poorly fitted or top-dose-only effect, or another doubt; inactive means no such curve, though single readings can be large; an effect the other way counts as inactive or inconclusive. On the % scale 0 is the no-effect control and ±100 the full control effect; potency means the concentration at half of the fitted maximal effect.

SMILES	RORgamma inh	12-LOX inh	ELG1 repair inh	VP16 counter	TDP1 cell CPT	TDP1 cell noCPT
CN(Cc1ccc(F)cc1)C(=O)c1cccc(S(=O)(=O)N2CCN(Cc3ccccc3)CC2)c1	x	u	-7.0%	x	20.6µM*	13µM*
COc1ccc(-c2c(-c3cccc(C)c3)oc3ccc(-c4ccc5c(c4)OCO5)cc23)cn1	x	1.9%	x	x	u	8.2µM*
CCS(=O)c1ccccc1C(=O)NCc1ccc(C)cc1 (centres undefined)	x	17.8µM*	x	x	x	x
Cc1cc2cc(C(c3nnnn3Cc3ccco3)N3CCCCC3)c(=O)[nH]c2cc1C (centres undefined)	-1.5%	u	-6.2%	14.4%	-18.6%	-19.7%
O=C(O)/C=C/c1nccs1	x	52.2%	x	x	x	x
O=C(CN1CCN(Cc2ccccc2Cl)CC1)N=Nc1c(O)[nH]c2ccccc12	u	15.6%	20.6µM*	-8.5%	u	u
CC(=O)c1ccc(NC(=O)c2nc(-c3ccccc3)n(-c3ccc(C)cc3)n2)cc1	x	-18.8%	x	x	u	18.4µM*
Cc1ccc2[nH]c3c(NCc4ccccc4)ncnc3c2c1	u	-25.3%	u	u	20.6µM*	16.4µM*
COC(=O)c1ccc(NC2c3ccccc3C(=O)N2c2cccnc2)cc1 (centres undefined)	x	11.0%	x	x	x	x
CC(=O)Oc1ccc(/C=C/C(=O)CC2OC(Oc3cc(OC(C)=O)c4c(c3)O[C@@H](c3ccc(OC(C)=O)cc3)CC4=O)C(OC(C)=O)C(OC(C)=O)C2OC(C)=O)cc1 (some centres undefined)	13.6%	x	x	1.0%	8.41µM*	7.5µM*
COc1ccccc1/C=C/C(=O)Nc1nc2n(n1)C(c1ccc(F)cc1)C=C(c1ccccc1)N2 (centres undefined)	x	1.5%	x	x	10.3µM*	4.61µM*
COc1cccc(CNC(=O)COC(=O)c2cc([N+](=O)[O-])ccc2N2CCCC2)c1	x	86.4%	u	x	16.4µM*	23.1µM*
CCc1ccccc1NC(=O)CSc1nc2cc(C(F)(F)F)ccc2s1	x	2.4%	x	x	x	x
CCOC(=O)c1sc2ncnc(NCc3ccco3)c2c1C	7.94µM*	0.0%	u	11.2µM*	18.4µM*	u
CCC(=O)N(C)CCc1cc2c(c(OC)c1/C=N/NC(=O)[C@H]1C[C@@H]1c1ccccc1)OCO2	14.5%	125.0%	u	-3.6%	-29.7%	u
CC(C)Oc1ccc(C(=O)Nc2nnc(SCC(=O)N3CCOCC3)s2)cc1	3.16µM*	-13.3%	u	1.78µM*	-17.7%	-23.0%
COc1cc(CCCN2C(=S)NC[C@@H]2Cc2ccccc2)cc(OC)c1OC	10µM*	u	u	u	25.9µM*	16.4µM*
Cc1cc(NS(=O)(=O)c2ccc(NC(=S)NC(=O)c3ccc(Br)cc3)cc2)no1	u	10µM*	11.2%	7.4%	-14.6%	-15.0%
O=C(O)c1ccccc1Nc1cc(Cl)c2nonc2c1[N+](=O)[O-]	x	u	6.5%	x	4.8%	-20.9%
CC(C)NC(=O)CN1C(=O)NC(c2ccc(Cl)cc2)C2=C1COC2=O (centres undefined)	x	62.2%	x	x	x	x
COc1ccc(OC)c(NC(=O)CN2C(=O)NC(c3ccc(Cl)cc3)C3=C2COC3=O)c1 (centres undefined)	x	9.0%	x	x	x	x
Cc1ccc(Cl)cc1NC(=O)Nc1cc2c(cc1Oc1ccccc1)n(C)c(=O)n2C	x	5.7%	x	x	x	x
COC(=O)C1=C(N)Oc2cc(C)n(Cc3ccccc3)c(=O)c2C1c1ccccc1OC (centres undefined)	x	-12.0%	x	x	x	x
Cc1cccc(N2CCN(S(=O)(=O)c3cn(C)cn3)CC2)c1C	-4.2%	0.9%	19.3%	1.4%	5.6%	3.6%
O=C(C1CCN(c2nc(-c3cccs3)nc3ccccc23)CC1)N1CCCCCC1	x	7.8%	x	x	x	x
CSc1ccccc1C(=O)Nc1c(C)cc(C)cc1Cl	x	-0.7%	x	x	x	x

Screens as filed in PubChem BioAssay.
